ALOX12 inhib: qHTS Assay for Inhibitors of 12-hLO (12-human lipoxygenase); Potency, µM (titrated, usually from 57.1 µM), for inactives: top-dose activity change, negative = inhibition, most hits filed as inhibitors; actives 0.12% (n = 150,000); purified 12-hLO, xylenol orange hydroperoxide absorbance; AID 1452, 2008; also: potency is read from the fitted curve at half-maximal effect; nearly all actives have a fitted effect of over 55% in size
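150 nM 12hLO, 25 mM Hepes pH 7.0 + 0.01% Triton X-100; cpd preinc 15 min RT; 40 uM arachidonic acid, 30 min RT; Fe-XO 30 min; A573/A405 ratio as read-out.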
IMPase Li inh: qHTS Assay for Identifying the Cell-Membrane Permeable IMPase Inhibitors: Potentiation with Lithium; CHO-M1 cells, IP1 TR-FRET (IP-One), carbachol + lithium; Potency, µM (top dose mostly 59.4 µM), inactives show at the highest dose activity, negative = IMPase inhibition, actives largely listed as inhibitors; actives 0.35% (n = 210,000);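 also: IP1 builds up when IMPase is blocked and the TR-FRET signal falls; potency is read from the fitted curve at half-maximal effect; plate controls were basal vehicle for no effect and high inhibitor control for full effect; nearly all actives have a fitted effect of over 50% in size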
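Readout is a homogeneous TR-FRET IP1 immunoassay (Ex 320, Em 665 and 620), where raised cytosolic IP1 lowers signal. Cells were CHO-M1 treated 30 min at 37C with test compounds plus a little lithium; AC50 values came from Hill-equation fitting.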
PNC assembly inh: High Content Assay for Compounds that inhibit the Assembly of the Perinucleolar Compartment | PC3M PTB-GFP, PNC prevalence imaging, 16 h; active compounds read low | activity change (PNC), negative = inhibition, % at 10 µM | actives 3.1% (n = 140,000) | AID 2417, 2010;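 active = readout at or below -70, meaning at least 70% loss of cells showing the perinucleolar compartment, a nuclear body marking cancer cells; inconclusive = readout between -30 and a set limit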;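 also: plate controls were DMSO wells for no effect and camptothecin positive control wells for full effect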
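Read-out is percentage of cells bearing a perinucleolar compartment, from automated 20x imaging of fixed, Hoechst-stained PC3M PTB-GFP cells. Cells were seeded 4 h, then exposed 16 h to compound (23 nl of library stock) in duplicate plates.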
HPGD inh: qHTS Assay for Inhibitors of HPGD (15-Hydroxyprostaglandin Dehydrogenase) | 15-hydroxyprostaglandin dehydrogenase [NAD(+)] (Homo sapiens), P15428 | purified HPGD, NADH fluorescence kinetic, PGE2 substrate | Potency, µM, for the others: top-dose activity change, negative = inhibition, most hits filed as inhibitors | actives 4.3% (n = 150,000) | AID 894, 2007; active = well fitted inhibition curve with a large enough effect, not every such curve was filed as active; inconclusive = small, poorly fitted or top-dose-only effect, or another doubt; inactive = no such curve, though single readings can be large or run the other way; also: potency is read from the fitted curve at half-maximal effect
Target sequence (P15428 whole entry, looked up): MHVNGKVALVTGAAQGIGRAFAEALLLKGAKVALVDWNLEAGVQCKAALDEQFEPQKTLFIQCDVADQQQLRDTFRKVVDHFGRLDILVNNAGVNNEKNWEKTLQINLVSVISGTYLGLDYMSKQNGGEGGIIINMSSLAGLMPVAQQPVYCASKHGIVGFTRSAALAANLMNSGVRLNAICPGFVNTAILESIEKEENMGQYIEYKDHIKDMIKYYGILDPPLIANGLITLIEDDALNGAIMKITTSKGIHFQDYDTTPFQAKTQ
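NADH formation kinetics: reaction with 30 uM PGE2 and 1 mM NAD+ (final), 20 nM enzyme, Tris-HCl pH 8 with Tween 20, after 15 min compound preincubation at room temperature. Fluorescence change, last versus first of five reads.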
ALDH1A1 block: qHTS Assay for Inhibitors of Aldehyde Dehydrogenase 1 (ALDH1A1) | Purified ALDH1A1, NADH fluorescence, propionaldehyde substrate | Potency, µM (titrated, usually from 75.3 µM), for inactives: at the top dose activity, negative = inhibition, most hits filed as inhibitors | actives 7.3% (n = 220,000) | AID 1030, 2008; active = well fitted inhibition curve with a large enough effect, not every such curve was filed as active; inconclusive = small, poorly fitted or top-dose-only effect, or another doubt; inactive = no such curve, though single readings can be large or run the other way;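 also: potency is read from the fitted curve at half-maximal effect; plate controls were no enzyme wells and a reference inhibitor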
Target sequence (P00352 whole entry, looked up): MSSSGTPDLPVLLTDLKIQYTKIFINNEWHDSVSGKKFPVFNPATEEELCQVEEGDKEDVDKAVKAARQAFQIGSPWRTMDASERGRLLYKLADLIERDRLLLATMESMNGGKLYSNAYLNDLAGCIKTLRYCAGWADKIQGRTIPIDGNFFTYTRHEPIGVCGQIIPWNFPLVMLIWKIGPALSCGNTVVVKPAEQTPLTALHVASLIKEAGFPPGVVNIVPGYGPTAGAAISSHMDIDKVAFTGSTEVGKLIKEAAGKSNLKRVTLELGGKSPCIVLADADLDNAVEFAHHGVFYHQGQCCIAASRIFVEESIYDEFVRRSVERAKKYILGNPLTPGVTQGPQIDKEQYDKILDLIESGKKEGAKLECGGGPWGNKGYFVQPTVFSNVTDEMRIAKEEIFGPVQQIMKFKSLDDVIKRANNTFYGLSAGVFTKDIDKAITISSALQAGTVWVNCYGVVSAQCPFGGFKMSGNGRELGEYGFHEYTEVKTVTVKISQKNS
IMPase inh: qHTS Assay for Identifying the Cell-Membrane Permeable IMPase Inhibitors | Inositol monophosphatase 1 (Rattus norvegicus), P97697 | CHO-M1 cells, IP1 accumulation, HTRF TR-FRET ratio | inhibition (IP1 accumulation), % at 46.1 µM | 120,000 tested, under 10 active | AID 901, 2007; active = well fitted curve in the direction sought with a large enough effect in the signal ratio, not every such curve was filed as active; inconclusive = small, poorly fitted or top-dose-only effect, or a change in a side signal; inactive = no such curve, though single readings can be large or run the other way; the % refers to the signal ratio;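 also: cells stimulated with carbachol in lithium chloride buffer; plate controls were DMSO basal wells for no effect and reference inhibitor wells for full effect; higher means more IMPase inhibition seen as more IP1 and lower FRET ratio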
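Cellular IMPase inhibition is scored as a rise in cytosolic IP1, detected by competitive TR-FRET between d2-labelled IP1 and a europium anti-IP1 antibody. M1-expressing CHO cells were stimulated with carbachol for 30 min at 37C, with lithium (50 mM LiCl) present in the buffer.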
* hit, by the source's call; ? = inconclusive; . = not tested or not shown; [ ] = another dose, or the depositor's remark. Sampled rows, rich in hits. Any-hit rate of the full collection: about 11%. Unless noted, calls follow the shape of the dose curve; as a rule, active = well fitted curve in the direction sought with a large enough effect; inconclusive = small, poorly fitted or top-dose-only effect, or another doubt; inactive = no such curve, though single readings can be large; an effect the other way counts as inactive or inconclusive. Unless noted, % is scaled to controls: 0 for no effect and ±100 for the full control effect.

SMILES	ALOX12 inhib	IMPase Li inh	PNC assembly inh	HPGD inh	ALDH1A1 block	IMPase inh
O=C(CCc1nc(-c2ccccc2)no1)NC1CCCCC1	6%	18%[38.3 µM]	5	18µM*	?	0
O=C(CSc1nnc(-c2ccc(F)cc2)o1)N1CCCc2ccccc21	.	.	.	.	.	1
O=C1c2oc3ccccc3c(=O)c2C(c2cccc(O)c2)N1Cc1ccc(F)cc1 (stereo unspecified)	.	.	.	.	.	-8
O=C(O)/C=C1\CCCc2ccccc2[C@H]1O	1%	4%	.	-10%	5%	2
O=C1c2ccccc2C(=O)C12OC2c1ccc(Cl)cc1 (stereo unspecified)	?	7%	40	-20%	0.79µM*	.
O=C(NCCN1CCN(c2ccccc2)CC1)c1ccc2c(c1)[nH]c(=S)n1c3ccccc3nc21	.	10µM*	.	.	?	.
c1ccc2c(c1)ncn2Cc1nnc2sc(-c3ccncc3)nn12	0%	-2%	1	7.9µM*	10µM*	1
Cc1cccc(-n2c(-c3ccncc3)n[nH]c2=S)c1	-9%	1%	9	-28%	?	5
COC(=O)/C(=C\c1ccc(O)cc1)c1nc2ccccc2[nH]1	.	10%	.	.	12µM*	.
CCC(CC)C(=O)Nc1ccc(Sc2ccc([N+](=O)[O-])cc2)cc1	-15%	.	?	.	1.1µM*	16
CCCCSc1nc2[nH]ncc2c(=O)[nH]1	-2%	4%	?	-10%	17%	.
S=c1[nH]nc(COc2ccc(Cl)cc2)n1C1CCCCC1	-7%	4%	281	14µM*	?	4
Cc1cccc(C)c1NC(=S)NC(=O)CCc1ccccc1	?	-2%[38.3 µM]	-6	-12%	?	5
CCOC(=O)c1c(NC(=O)CN2CCN(c3ccc(Cl)cc3)CC2)sc(C)c1C	-3%	7%[38.3 µM]	34	-21%	?	-3
COc1ccc(CNC(=O)c2cnc(C)cn2)cc1	9%	8%[38.3 µM]	22	25µM*	?	-2
CCOc1ccc(NC(=O)CN2CCN(CC(=O)Nc3ccc(Cl)c(C(F)(F)F)c3)CC2)cc1	-4%	35%[38.3 µM]	?	-17%	13µM*	-4
c1ccc([P+](CC[P+](c2ccccc2)(c2ccccc2)c2ccccc2)(c2ccccc2)c2ccccc2)cc1	8%[11.4 µM]	3%	.	-5%	2%[13.5 µM]	.
COc1ccccc1C(=O)NCC(=O)N/N=C/c1cccc(Cl)c1	.	-8%	.	.	25%	.
CC(C)Cn1c(SCc2nnc(-c3cccs3)o2)nc(O)cc1=O	7%	3%[38.3 µM]	17	16µM*	-9%	11
O=C(Nc1cccc2cccnc12)c1cccnc1	-1%	25%[38.3 µM]	-85*	-8%	-5%	2
CC(=O)Nc1ccc(Nc2ccc3nonc3c2[N+](=O)[O-])cc1	.	13%	.	.	22µM*	.
COc1ccc2cc(CN(CCc3ccccc3)Cc3nnnn3Cc3ccco3)c(=O)[nH]c2c1	?	-3%[38.3 µM]	-21	-12%	0.079µM*	8
N#C/C(=C\c1cn(CCOc2ccccc2F)c2ccccc12)C(=O)NCc1cccs1	0%	-4%	?	399%	16%	.
O=S(=O)(O)c1cc(N=[N+]([O-])c2cc(S(=O)(=O)O)c3ccccc3c2)cc2ccccc12	-4%[11.4 µM]	0%	.	-19%	?	.
CCOC(=O)c1ccc(NC(=O)CC2Nc3cc(C)c(C)cc3NC2=O)cc1 (stereo unspecified)	.	.	.	.	.	3
SMILES	ALOX12 inhib	IMPase Li inh	PNC assembly inh	HPGD inh	ALDH1A1 block	IMPase inh
COc1ccccc1NC(=O)CN1C(=O)NC(CC(C)C)C1=O (stereo unspecified)	1%	-1%[38.3 µM]	?	-3%	3%	3
Cc1cccn2c(=O)c(/C=C(\C#N)C(N)=O)c(N3CCN(Cc4ccc5c(c4)OCO5)CC3)nc12	-8%	29%	25	-1%	?	13
CC(C)(C)NCCOCCOc1ccccc1-c1ccccc1	0%	21%	-106*	3%	25µM*	1
O=[N+]([O-])c1ccc2[nH]nc(-c3ccccc3)c2c1	-4%	5%	16	14µM*	2%	.
COc1ccc(-c2nc3n(n2)C(c2ccccc2F)C(C(=O)Nc2cccnc2)=C(C)N3)cc1OC (stereo unspecified)	.	.	.	.	.	14
Oc1ccc(Cl)cc1CNc1ccc(Br)cn1	-20%	30%[38.3 µM]	?	14µM*	5%	9
O=C(Nc1ccccc1)N(CCCN1CCOCC1)Cc1ccccc1F	1%	1%[38.3 µM]	-109*	-4%	3%	-8
CC1NC(=O)NC1CCCCCC(=O)NCCc1ccccc1 (stereo unspecified)	7%	19%[38.3 µM]	?	25µM*	?	-3
COC(=O)CCC(=O)NC(=S)Nc1cc(Cl)ccc1Cl	-5%	7%[38.3 µM]	20	-25%	-7%	-7
CCN(C(=O)COc1cc(=O)n(CC)c2ccccc12)c1cccc(Cl)c1	-7%	16%[38.3 µM]	6	-3%	6.3µM*	13
CCCOc1ccc(-c2nn(-c3ccccc3)cc2/C=C2\SC(N)=NC2=O)cc1	-3%	?	-8	?	12%	.

Screens deposited in PubChem by National Center for Advancing Translational Sciences (NCATS).
